Key:
Assay in all cases: log2 ratio of Biotin-Ahx-Ub-VS probe labelling (fragment/DMSO); higher = less target engagement (more negative = stronger competition), active = hit call of the paper (q ≤ 0.05, log2 ratio ≤ -1)
Settings in all cases: compound concentration: 200 uM; treatment time: 3 h
[1] = target: T1, USP42 (UniProt Q9H9J4)
T1 sequence (whole entry): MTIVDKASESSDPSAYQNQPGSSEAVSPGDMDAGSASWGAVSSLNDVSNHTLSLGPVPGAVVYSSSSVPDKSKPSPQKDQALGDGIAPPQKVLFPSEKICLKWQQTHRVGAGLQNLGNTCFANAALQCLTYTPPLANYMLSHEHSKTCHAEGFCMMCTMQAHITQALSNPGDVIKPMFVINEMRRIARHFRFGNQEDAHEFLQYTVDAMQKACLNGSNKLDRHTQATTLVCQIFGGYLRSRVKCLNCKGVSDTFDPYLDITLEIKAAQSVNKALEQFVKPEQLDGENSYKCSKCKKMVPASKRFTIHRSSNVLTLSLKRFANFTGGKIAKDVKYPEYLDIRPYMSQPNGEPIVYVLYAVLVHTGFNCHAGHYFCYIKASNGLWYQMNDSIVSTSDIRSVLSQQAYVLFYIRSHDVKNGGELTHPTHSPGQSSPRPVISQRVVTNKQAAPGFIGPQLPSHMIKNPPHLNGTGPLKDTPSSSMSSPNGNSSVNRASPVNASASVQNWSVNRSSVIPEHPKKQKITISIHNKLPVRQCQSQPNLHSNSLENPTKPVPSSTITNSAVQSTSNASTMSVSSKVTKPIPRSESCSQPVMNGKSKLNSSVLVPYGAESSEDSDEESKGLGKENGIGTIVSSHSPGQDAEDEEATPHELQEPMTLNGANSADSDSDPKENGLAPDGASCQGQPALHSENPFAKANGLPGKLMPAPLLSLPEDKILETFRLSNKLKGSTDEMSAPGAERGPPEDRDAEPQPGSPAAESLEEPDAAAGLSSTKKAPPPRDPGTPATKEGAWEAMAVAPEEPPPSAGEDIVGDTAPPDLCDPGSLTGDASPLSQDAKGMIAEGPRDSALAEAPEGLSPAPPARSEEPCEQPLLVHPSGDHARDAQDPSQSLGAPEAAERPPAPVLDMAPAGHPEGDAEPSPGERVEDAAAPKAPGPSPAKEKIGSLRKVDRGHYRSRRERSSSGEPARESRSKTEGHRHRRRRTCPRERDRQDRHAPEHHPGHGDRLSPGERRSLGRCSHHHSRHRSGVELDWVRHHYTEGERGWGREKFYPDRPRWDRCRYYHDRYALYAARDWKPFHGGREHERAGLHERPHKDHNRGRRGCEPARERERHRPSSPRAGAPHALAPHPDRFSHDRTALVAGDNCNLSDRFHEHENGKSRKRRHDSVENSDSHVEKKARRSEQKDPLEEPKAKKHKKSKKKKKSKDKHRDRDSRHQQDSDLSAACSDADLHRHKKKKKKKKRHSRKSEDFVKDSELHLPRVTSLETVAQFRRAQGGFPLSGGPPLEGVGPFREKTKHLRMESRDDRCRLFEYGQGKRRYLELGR
Summary of the method: (§1)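 Fragment (200 µM) or vehicle was incubated for 3 h with triplicate HEK293T lysate samples of 495 µg, which were then treated with Biotin-Ahx-Ub-VS at 0.5 µM final for 1 h. Labelled DUBs were enriched on NeutrAvidin, digested with LysC and trypsin, and analysed by diaPASEF LC-MS/MS. Values are average log2 fragment/vehicle ratios from an unpaired t-test on global-median-normalised Spectronaut label-free quantities, using proteins with ≥2 unique peptides.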

[2] = target: USP46 (UniProt P62068)
Summary of the method: as §1

[3] = target: T2, USP47 (UniProt Q96K76)
T2 sequence (whole entry): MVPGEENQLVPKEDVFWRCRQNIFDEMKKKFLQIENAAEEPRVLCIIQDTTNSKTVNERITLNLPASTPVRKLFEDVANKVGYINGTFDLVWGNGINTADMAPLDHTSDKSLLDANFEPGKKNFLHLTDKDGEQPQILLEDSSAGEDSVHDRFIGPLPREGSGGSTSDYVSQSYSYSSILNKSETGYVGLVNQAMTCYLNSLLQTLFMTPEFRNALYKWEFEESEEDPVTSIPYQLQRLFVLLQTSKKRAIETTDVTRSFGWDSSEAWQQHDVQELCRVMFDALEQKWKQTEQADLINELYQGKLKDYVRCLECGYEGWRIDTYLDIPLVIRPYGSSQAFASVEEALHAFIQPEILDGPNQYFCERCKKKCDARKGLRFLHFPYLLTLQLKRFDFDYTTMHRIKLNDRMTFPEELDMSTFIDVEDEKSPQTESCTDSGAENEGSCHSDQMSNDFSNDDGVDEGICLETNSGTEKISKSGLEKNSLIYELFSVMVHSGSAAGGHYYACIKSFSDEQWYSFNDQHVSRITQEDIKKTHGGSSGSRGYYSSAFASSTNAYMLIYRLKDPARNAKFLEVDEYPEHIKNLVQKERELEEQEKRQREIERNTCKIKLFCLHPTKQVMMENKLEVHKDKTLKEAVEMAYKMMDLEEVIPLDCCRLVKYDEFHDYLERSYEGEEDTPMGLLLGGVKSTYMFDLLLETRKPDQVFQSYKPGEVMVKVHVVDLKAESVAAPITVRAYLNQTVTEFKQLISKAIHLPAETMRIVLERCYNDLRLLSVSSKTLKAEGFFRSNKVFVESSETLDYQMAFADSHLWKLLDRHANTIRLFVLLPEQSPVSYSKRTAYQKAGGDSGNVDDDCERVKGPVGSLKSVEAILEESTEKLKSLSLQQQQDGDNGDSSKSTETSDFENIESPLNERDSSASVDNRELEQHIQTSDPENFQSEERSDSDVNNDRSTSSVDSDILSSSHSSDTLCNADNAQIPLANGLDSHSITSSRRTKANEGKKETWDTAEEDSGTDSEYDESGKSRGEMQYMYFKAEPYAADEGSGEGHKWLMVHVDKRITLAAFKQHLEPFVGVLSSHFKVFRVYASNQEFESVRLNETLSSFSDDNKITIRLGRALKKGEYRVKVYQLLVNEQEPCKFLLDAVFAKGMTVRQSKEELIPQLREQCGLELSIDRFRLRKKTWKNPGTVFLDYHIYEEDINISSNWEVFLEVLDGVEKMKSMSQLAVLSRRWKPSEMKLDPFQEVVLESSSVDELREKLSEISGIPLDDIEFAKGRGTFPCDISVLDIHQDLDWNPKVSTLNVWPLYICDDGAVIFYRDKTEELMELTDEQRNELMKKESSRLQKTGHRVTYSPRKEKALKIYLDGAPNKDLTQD
Summary of the method: as §1

[4] = target: T3, USP48 (UniProt Q86UV5)
T3 sequence (whole entry): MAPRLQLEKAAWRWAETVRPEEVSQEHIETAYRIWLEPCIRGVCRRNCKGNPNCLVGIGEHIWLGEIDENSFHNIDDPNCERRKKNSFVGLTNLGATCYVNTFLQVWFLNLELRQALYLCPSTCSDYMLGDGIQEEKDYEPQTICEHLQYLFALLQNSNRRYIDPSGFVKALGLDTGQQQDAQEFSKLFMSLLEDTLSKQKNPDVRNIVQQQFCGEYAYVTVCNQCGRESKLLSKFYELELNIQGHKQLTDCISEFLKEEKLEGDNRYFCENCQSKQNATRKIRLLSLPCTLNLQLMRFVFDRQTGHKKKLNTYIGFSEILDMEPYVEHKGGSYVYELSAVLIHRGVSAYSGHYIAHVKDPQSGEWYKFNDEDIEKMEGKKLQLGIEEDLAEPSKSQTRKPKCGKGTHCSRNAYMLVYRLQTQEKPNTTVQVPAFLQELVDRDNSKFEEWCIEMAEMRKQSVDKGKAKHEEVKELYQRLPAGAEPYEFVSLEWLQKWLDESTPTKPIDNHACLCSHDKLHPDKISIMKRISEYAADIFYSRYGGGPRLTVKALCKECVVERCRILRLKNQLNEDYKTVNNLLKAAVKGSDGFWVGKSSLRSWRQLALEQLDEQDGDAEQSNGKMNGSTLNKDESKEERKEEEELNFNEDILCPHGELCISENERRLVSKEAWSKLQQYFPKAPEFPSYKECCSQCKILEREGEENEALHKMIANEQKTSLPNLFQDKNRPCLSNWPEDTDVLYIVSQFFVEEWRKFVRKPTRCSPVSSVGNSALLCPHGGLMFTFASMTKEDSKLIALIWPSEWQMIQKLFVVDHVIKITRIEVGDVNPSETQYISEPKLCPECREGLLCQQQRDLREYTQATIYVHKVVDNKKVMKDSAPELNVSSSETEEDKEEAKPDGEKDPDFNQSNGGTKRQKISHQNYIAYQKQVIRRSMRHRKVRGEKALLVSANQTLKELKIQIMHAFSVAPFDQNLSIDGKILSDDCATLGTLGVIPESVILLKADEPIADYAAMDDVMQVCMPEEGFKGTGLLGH
Summary of the method: as §1

[5] = target: T4, USP5 (UniProt P45974)
T4 sequence (whole entry): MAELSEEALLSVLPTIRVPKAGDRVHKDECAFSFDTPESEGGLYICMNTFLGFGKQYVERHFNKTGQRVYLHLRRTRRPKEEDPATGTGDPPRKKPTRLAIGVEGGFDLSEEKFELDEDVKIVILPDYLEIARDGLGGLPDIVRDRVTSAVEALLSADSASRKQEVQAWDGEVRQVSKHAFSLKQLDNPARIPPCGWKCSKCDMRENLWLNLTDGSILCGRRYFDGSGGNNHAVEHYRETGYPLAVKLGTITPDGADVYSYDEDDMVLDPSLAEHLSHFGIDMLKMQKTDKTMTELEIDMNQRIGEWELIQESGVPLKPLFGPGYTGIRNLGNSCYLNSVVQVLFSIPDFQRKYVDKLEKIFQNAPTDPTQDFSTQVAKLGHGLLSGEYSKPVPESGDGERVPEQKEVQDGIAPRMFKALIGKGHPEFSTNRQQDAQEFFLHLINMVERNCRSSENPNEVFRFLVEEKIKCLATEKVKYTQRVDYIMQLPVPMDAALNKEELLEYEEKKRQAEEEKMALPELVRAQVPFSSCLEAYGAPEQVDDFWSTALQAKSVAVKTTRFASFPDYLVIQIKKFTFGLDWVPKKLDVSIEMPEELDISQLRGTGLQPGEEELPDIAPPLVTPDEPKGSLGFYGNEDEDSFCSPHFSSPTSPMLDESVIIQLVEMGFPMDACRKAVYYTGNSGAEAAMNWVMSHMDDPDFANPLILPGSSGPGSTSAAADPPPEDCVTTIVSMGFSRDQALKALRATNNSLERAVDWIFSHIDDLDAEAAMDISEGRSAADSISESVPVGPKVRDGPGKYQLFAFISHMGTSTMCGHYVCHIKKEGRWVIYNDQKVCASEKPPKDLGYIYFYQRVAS
Summary of the method: as §1

[6] = target: USP54 (UniProt Q70EL1)
Summary of the method: as §1

[7] = target: USP7 (UniProt Q93009)
Summary of the method: as §1

[8] = target: T5, USP8 (UniProt P40818)
T5 sequence (whole entry): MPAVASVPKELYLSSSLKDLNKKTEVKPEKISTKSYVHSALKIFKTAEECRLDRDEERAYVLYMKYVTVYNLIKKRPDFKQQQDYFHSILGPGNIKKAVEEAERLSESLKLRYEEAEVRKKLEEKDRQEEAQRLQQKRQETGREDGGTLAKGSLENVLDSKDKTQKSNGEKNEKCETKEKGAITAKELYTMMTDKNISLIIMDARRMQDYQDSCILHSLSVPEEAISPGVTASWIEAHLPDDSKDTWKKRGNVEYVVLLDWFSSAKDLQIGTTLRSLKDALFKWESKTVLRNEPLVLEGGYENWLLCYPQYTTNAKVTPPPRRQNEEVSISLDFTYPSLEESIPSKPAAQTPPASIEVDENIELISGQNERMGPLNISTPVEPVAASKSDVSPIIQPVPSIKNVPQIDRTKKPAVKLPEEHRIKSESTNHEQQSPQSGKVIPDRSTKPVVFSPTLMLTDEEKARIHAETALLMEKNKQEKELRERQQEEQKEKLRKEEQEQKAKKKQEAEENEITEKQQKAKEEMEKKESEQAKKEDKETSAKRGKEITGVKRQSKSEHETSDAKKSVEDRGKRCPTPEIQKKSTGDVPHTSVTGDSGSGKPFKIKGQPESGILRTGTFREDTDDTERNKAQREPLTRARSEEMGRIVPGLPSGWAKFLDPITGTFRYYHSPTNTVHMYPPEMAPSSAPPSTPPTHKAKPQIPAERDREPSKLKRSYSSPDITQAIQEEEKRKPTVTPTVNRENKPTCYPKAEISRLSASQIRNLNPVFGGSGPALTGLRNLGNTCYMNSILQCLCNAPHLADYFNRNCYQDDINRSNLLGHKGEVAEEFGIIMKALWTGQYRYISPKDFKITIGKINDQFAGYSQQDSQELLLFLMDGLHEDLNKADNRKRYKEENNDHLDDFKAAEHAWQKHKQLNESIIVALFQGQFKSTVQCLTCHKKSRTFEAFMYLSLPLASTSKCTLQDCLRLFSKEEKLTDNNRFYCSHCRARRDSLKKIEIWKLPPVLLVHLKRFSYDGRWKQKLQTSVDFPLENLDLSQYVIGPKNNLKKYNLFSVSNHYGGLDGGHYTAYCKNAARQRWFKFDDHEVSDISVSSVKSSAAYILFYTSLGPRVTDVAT
Summary of the method: as §1

Measured: log2 ratio of Biotin-Ahx-Ub-VS probe labelling

Chain of USP46 (P62068 whole entry): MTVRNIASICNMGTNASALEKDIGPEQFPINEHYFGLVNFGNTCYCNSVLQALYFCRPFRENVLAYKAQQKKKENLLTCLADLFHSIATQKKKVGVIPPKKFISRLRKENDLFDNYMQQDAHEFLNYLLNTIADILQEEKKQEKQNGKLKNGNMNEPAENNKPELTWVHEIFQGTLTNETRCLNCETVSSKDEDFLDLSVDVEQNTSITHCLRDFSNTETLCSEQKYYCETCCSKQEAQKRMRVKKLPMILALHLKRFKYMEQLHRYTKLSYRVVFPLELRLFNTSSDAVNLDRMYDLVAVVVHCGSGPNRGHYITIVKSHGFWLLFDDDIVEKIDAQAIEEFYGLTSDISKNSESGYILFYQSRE
Chain of USP54 (Q70EL1 whole entry): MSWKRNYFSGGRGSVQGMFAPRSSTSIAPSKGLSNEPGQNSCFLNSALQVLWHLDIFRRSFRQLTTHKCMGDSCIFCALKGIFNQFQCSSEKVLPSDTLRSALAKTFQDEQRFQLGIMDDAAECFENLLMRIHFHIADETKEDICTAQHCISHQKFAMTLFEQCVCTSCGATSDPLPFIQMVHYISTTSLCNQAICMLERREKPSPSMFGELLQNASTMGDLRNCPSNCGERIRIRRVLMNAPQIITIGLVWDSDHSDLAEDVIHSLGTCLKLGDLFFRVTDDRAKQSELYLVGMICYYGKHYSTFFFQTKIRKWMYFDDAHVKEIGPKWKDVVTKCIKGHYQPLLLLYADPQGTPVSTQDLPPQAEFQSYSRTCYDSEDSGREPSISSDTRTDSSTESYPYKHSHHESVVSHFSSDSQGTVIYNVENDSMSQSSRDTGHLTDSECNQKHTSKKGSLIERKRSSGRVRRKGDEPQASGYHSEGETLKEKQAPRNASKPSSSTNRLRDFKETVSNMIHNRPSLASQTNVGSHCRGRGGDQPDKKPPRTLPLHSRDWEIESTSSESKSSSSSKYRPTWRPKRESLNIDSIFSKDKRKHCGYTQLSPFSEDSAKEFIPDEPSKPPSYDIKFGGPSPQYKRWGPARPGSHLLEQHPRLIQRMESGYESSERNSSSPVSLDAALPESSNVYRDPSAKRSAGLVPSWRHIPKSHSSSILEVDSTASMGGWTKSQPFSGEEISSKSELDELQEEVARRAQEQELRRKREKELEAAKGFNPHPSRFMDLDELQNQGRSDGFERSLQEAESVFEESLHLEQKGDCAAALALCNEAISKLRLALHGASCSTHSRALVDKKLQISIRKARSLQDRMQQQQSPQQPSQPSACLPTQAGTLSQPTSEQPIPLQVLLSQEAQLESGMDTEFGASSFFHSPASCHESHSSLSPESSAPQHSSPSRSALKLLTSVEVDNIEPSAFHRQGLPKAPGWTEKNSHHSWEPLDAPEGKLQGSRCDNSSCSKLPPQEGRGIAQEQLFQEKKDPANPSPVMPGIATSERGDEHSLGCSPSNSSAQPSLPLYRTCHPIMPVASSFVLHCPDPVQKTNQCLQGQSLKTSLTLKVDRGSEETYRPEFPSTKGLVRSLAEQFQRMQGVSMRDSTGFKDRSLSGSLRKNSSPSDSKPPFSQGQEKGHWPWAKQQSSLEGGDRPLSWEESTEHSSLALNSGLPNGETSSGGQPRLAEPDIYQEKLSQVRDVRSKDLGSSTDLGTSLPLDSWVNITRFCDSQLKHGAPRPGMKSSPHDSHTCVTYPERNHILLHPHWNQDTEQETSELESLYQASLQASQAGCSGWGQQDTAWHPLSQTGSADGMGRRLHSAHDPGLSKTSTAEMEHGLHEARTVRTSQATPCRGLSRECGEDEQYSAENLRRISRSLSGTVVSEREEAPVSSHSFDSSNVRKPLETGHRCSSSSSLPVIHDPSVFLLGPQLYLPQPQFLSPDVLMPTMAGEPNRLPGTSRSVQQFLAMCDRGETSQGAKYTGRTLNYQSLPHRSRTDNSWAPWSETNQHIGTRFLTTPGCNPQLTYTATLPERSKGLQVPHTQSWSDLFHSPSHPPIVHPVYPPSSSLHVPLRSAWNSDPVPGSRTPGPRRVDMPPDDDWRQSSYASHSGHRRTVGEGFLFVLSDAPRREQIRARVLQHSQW
Chain of USP7 (Q93009 whole entry, looked up): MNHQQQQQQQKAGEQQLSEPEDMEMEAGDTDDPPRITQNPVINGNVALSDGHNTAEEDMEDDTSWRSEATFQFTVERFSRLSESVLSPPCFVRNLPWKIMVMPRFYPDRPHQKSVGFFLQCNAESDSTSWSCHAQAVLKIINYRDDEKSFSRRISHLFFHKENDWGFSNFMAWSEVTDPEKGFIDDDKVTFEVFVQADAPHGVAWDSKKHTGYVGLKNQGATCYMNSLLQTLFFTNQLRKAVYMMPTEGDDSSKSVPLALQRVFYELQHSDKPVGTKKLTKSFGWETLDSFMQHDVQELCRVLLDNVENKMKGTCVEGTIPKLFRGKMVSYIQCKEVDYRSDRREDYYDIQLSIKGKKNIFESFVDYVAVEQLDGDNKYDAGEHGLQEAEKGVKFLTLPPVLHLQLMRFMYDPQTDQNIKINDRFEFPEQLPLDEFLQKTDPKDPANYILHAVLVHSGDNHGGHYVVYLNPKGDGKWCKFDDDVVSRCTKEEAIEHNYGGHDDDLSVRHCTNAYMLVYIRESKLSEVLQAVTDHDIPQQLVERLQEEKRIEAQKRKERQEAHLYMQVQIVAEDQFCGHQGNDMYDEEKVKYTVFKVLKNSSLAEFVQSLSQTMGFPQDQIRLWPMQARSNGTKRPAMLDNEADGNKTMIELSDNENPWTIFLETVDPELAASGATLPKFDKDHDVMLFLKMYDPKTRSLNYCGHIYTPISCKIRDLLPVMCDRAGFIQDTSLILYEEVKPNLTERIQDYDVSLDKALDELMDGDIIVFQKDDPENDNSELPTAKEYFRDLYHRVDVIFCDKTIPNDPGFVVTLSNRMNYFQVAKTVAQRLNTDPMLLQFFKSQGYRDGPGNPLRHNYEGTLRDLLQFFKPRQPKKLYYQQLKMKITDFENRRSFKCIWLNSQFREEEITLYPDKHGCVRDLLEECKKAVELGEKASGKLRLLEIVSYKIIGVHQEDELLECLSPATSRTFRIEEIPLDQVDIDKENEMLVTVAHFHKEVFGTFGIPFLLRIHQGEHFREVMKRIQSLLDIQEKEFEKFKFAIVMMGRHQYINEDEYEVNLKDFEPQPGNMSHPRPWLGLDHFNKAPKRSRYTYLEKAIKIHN

CCc1c[nH]c(CNC(=O)CCl)n1.Cl
inactive: [1] 0.203 | [2] -0.136 | [3] -0.108 | [4] -0.267 | [5] -0.335 | [6] 0.304 | [7] -0.288 | [8] -0.335
